In PubChem BioAssay (EPA / NIEHS) one finds AC50 and outcome data, which are given here for 13 molecules.

Holding throughout (settings): mRNA level, 48 h; actives raise or lower the signal
Read-out in one assay: CYP2E1 (gene 1571)
Briefly: LTEA_HepaRG_CYP2E1: Life Technologies and Expression Analysis (LTEA) Assay for CYP2E1 using HepaRG (AID 2283485). The method in brief: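 Readout is qRT-PCR of CYP2E1 mRNA, normalized to three housekeeping genes and fitted bidirectionally against 0.5% DMSO. HepaRG cells were dosed 48 h at eight concentrations, highest 100 uM with half-log dilutions.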

Read-out in another assay: CYP4A11 (gene 1579)
Briefly: LTEA_HepaRG_CYP4A11: Life Technologies and Expression Analysis (LTEA) Assay for CYP4A11 using HepaRG (AID 2283486). Put shortly: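 Readout is CYP4A11 mRNA induction or suppression (qRT-PCR, ACTB/GAPDH/POLR2A normalization) in human HepaRG cells after 48 h chemical treatment, concentrations to 100 uM in 0.5% DMSO, fitted bidirectionally against vehicle.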

Read-out in assay [1]: Cytochrome P450 3A4 (Homo sapiens) (UniProt P08684)
Briefly: LTEA_HepaRG_CYP3A4: Life Technologies and Expression Analysis (LTEA) Assay for CYP3A4 using HepaRG (AID 2283487). Put shortly:
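Differentiated HepaRG cells in serum-free induction medium exposed in duplicate for 48 h to 8 half-log concentrations up to 100 uM in 0.5% DMSO. CYP3A4 mRNA measured by qRT-PCR normalized to ACTB, GAPDH and POLR2A; bidirectional fit versus DMSO.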

Read-out in assay [2]: DNA damage-inducible transcript 3 (DDIT3), DDIT3 (gene 1649)
Briefly: LTEA_HepaRG_DDIT3: Life Technologies and Expression Analysis (LTEA) Assay for DNA damage-inducible transcript 3 (DDIT3) using HepaRG (AID 2283488). Put shortly: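 Cells are human HepaRG liver cells treated for 48 h with eight half-log concentrations up to 100 uM in 0.5% DMSO. Transcript levels come from qRT-PCR normalized to three housekeeping genes, with activity fitted in both directions relative to vehicle.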

Read-out in assay [3]: Pro-epidermal growth factor (Homo sapiens) (UniProt P01133)
Briefly: LTEA_HepaRG_EGF: Life Technologies and Expression Analysis (LTEA) Assay for Epidermal growth factor (EGF) using HepaRG (AID 2283489). Put shortly:
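EGF expression changes in human HepaRG cells are scored by bidirectional fitting relative to 0.5% DMSO controls. Chemicals are tested at eight half-log concentrations up to 100 uM for 48 h in serum-free induction medium.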

Read-out in assay [4]: Early growth response protein 1 (EGR1) transcription factor, EGR1 (gene 1958)
Kind of assay: LTEA_HepaRG_EGR1: Life Technologies and Expression Analysis (LTEA) Assay for Early growth response protein 1 (EGR1) transcription factor using HepaRG (AID 2283490). Put shortly: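 EGR1 expression change in human HepaRG after 48 h chemical exposure, assessed by housekeeping-normalized qRT-PCR; concentration-response up to 100 uM, fitted in both directions against DMSO controls.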

Read-out in assay [5]: Ezrin (EZR), EZR (gene 7430)
Briefly: LTEA_HepaRG_EZR: Life Technologies and Expression Analysis (LTEA) Assay for Ezrin (EZR) using HepaRG (AID 2283491). The method in brief:
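Differentiated human HepaRG cells, 48 h after plating, were exposed in serum-free induction medium for 48 hours to eight half-log concentrations up to 100 uM in 0.5% DMSO. EZR mRNA was measured by TaqMan qRT-PCR, normalized to ACTB, GAPDH and POLR2A, and fitted bidirectionally against DMSO.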

Read-out in assay [6]: Cytochrome P450 3A7 (Homo sapiens) (UniProt P24462)
Briefly: LTEA_HepaRG_CYP3A7: Life Technologies and Expression Analysis (LTEA) Assay for CYP3A7 using HepaRG (AID 2283492). The method in brief: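 Cells were thawed, plated, cultured 48 h, then treated for a further 48 h with chemicals (eight-point half-log series from 100 uM, 0.5% DMSO). RNA was isolated and CYP3A7 expression quantified by qRT-PCR normalised to ACTB, GAPDH and POLR2A.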

Read-out in another assay: CYP3A5 (gene 1577)
Briefly: LTEA_HepaRG_CYP3A5: Life Technologies and Expression Analysis (LTEA) Assay for CYP3A5 using HepaRG (AID 2283493). Put shortly:
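Human HepaRG hepatic cells receive 48 h chemical treatment at eight concentrations (half-log steps from 100 uM) in 0.5% DMSO. Expression of CYP3A5 is quantified by Fluidigm qRT-PCR and normalized to three reference genes.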

Read-out in a further assay: CYP2C9 (gene 1559)
Kind of assay: LTEA_HepaRG_CYP2C9: Life Technologies and Expression Analysis (LTEA) Assay for CYP2C9 using HepaRG (AID 2283484). Put shortly:
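Eight-point concentration-response (highest 100 uM, half-log dilutions) in HepaRG cells for 48 h; CYP2C9 expression by qRT-PCR normalized to ACTB, GAPDH, POLR2A. Bidirectional fit, DMSO baseline.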

Structures are written as SMILES. Several values for one entry are separate records, joined by “and”; a condition that tells them apart may be missing. Equal values may be shown once. Some structures have more than one record in an assay (separate samples or runs), and their calls can disagree. Activity calls are given as the source filed them. The calls were made as follows: active = hit-call score of the fitted dose curve at least 0.9, where 1 is the maximum; inactive = score below 0.9.

Cytochrome P450 3A7 (Homo sapiens), sequence (P24462 whole entry, looked up): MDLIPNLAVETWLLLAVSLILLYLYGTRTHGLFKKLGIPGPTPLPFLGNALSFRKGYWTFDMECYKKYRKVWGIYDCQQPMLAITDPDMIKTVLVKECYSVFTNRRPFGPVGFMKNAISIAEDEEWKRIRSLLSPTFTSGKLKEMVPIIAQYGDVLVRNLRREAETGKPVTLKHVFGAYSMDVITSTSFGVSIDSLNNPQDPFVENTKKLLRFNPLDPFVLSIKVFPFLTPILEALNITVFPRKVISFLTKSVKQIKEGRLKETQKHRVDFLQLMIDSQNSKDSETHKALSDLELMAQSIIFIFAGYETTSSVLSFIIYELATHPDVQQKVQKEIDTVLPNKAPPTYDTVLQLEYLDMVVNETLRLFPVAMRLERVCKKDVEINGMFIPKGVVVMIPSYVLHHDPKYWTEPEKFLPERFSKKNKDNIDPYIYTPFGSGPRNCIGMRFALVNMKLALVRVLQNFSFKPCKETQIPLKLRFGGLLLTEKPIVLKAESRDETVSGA
Cytochrome P450 3A4 (Homo sapiens), sequence (P08684 whole entry, looked up): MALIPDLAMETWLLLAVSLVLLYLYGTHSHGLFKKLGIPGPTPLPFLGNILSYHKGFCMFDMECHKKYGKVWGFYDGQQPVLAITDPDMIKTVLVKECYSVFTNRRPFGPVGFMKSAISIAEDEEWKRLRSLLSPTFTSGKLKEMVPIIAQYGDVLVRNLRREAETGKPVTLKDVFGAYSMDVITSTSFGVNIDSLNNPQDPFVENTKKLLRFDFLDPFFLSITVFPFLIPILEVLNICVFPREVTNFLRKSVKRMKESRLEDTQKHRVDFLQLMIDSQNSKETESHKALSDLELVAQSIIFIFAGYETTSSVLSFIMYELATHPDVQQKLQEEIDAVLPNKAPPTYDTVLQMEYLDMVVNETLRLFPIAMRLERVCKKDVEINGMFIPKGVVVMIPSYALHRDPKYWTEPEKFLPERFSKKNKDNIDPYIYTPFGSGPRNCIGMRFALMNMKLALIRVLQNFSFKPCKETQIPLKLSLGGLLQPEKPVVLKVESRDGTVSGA

On to `CCOC(=O)NCCOc1ccc(Oc2ccccc2)cc1`, for which the AC50 in the assay with CYP2E1 (gene 1571) is 83.8 µM (active); with CYP4A11 (gene 1579) it was 84.1 µM (active); in assay [1], 87.8 µM (active); in assay [2], 89 µM (active); with CYP3A5 (gene 1577), 84.8 µM (active). Besides, the outcome in assay [3], in assay [4], in assay [5] and in assay [6] was inactive.
For the molecule `CCSC(=O)N(CC(C)C)CC(C)C`, the molecule was called inactive (in the assay with CYP2C9 (gene 1559); with CYP2E1 (gene 1571); with CYP4A11 (gene 1579); in assay [1]; in assay [2]; in [3]). Moreover, the result (in assay [4]; in assay [5]; in [6]; with CYP3A5 (gene 1577)) was inactive.
Consider `CCOC(=O)C(C)Oc1ccc(Oc2nc3ccc(Cl)cc3o2)cc1` (stereo not drawn), for which the AC50 in the assay with CYP2E1 (gene 1571) was 35.6 µM (active). Also, the call (with CYP4A11 (gene 1579); in [1]; in [2]; in assay [3]; in assay [4]; in assay [5]) was inactive. In addition, the result (in [6]; with CYP3A5 (gene 1577)) was inactive.
Consider `C#CCOC(=O)[C@@H](C)Oc1ccc(Oc2ncc(Cl)cc2F)cc1`, for which the outcome (with CYP2E1 (gene 1571); in assay [1]; in [2]; in assay [3]; in [4]; in assay [5]) was inactive. In addition, the molecule was called inactive with CYP3A5 (gene 1577). In addition, the AC50 is 19 µM (active) in the assay with CYP4A11 (gene 1579) and 50 µM (active) in [6].
With `CC(C)(c1ccc(O)cc1)c1ccc(O)cc1`, the result (with CYP2E1 (gene 1571); with CYP4A11 (gene 1579); in assay [1]; in assay [2]; in [3]; in [4]) was inactive. Moreover, the outcome (in assay [5]; in assay [6]; in the assay with CYP3A5 (gene 1577)) was inactive.
Consider `O=C(O)C1(C(=O)Nc2ccc(Cl)cc2Cl)CC1`, for which the AC50 is 63.5 µM (active) with CYP2E1 (gene 1571); 84.8 µM (active) with CYP4A11 (gene 1579); 75.4 µM (active) in assay [1]; 31.6 µM (active) in assay [3]; 50 µM (active) in assay [4]; 91 µM (active) in assay [6]. The molecule was called inactive (in [2]; in [5]; with CYP3A5 (gene 1577)).
For `CCCOC(=O)c1ccc(C(=O)OCCC)nc1`, the molecule was classed as inactive (in the assay with CYP2E1 (gene 1571); with CYP4A11 (gene 1579); in [1]; in assay [2]; in assay [3]; in assay [4]). In addition, the molecule was classed as inactive (in assay [5]; in assay [6]; with CYP3A5 (gene 1577)).
In the case of `C=CCOC(Cn1ccnc1)c1ccc(Cl)cc1Cl` (stereo not drawn), the AC50 was 33.1 µM (active) with CYP2C9 (gene 1559); 13.1 µM (active) in the assay with CYP2E1 (gene 1571); 28.1 µM (active) with CYP4A11 (gene 1579); 85 µM (active) in assay [3]; 79.6 µM (active) in the assay with CYP3A5 (gene 1577). Besides, the molecule was classed as inactive in [4] and in assay [5].
Consider `COC(=O)CSc1cc(N=c2sc(=O)n3n2CCCC3)c(F)cc1Cl`, for which the AC50 with CYP2E1 (gene 1571) is 50 µM (active); in [1] it was 13.5 µM (active); in [6], 16 µM (active). The molecule was classed as inactive (in the assay with CYP4A11 (gene 1579); in [2]; in [3]; in [4]; in assay [5]; with CYP3A5 (gene 1577)).
Turning to `CCCOC(=O)NCCCN(C)C`, the molecule was classed as inactive (in the assay with CYP2E1 (gene 1571); in the assay with CYP4A11 (gene 1579); in [1]; in assay [2]; in assay [3]; in assay [4]). Also, the molecule was classed as inactive (in assay [5]; in assay [6]; with CYP3A5 (gene 1577)).
As for `S=C(S)NCCNC(=S)S.[Mn+2].[S-]C([S-])=NCCN=C([S-])[S-].[Zn+2]`, the concentration at half-maximal activity (AC50) with CYP2C9 (gene 1559) is 823 nM (active) and 816 nM (active) and 891 nM (active); with CYP2E1 (gene 1571) it was 1.21 µM (active) and 1.4 µM (active) and 1.62 µM (active); with CYP4A11 (gene 1579), 1.38 µM (active) and 1.51 µM (active) and 1.36 µM (active); in assay [1], 827 nM (active) and 1.11 µM (active) and 1.02 µM (active); in [2] it was 3.87 µM (active) and 1.87 µM (active) and 1.64 µM (active); in [3], 2.3 µM (active) and 673 nM (active). The AC50 is 3.58 µM (active) and 2.44 µM (active) and 4.53 µM (active) in assay [4]; 947 nM (active) and 1.22 µM (active) and 1.41 µM (active) in assay [6]; 1.94 µM (active) and 1.32 µM (active) and 700 nM (active) with CYP3A5 (gene 1577). Further, the molecule was called inactive in assay [3] and in [5].
Regarding `C#C[C@]1(O)CC[C@H]2[C@@H]3CCC4=CC(=O)CC[C@@H]4[C@H]3CC[C@@]21CC`, the result (with CYP2C9 (gene 1559); in assay [1]; in assay [2]; in [3]; in [4]; in [5]) was inactive. The molecule was classed as inactive in the assay with CYP3A5 (gene 1577). Also, the AC50 in the assay with CYP2E1 (gene 1571) is 0.00149 µM (active); with CYP4A11 (gene 1579) it was 0.0276 µM (active).
For `O=C(c1ccc(O)cc1O)c1ccc(O)cc1O`, the molecule was called inactive (in the assay with CYP2E1 (gene 1571); with CYP4A11 (gene 1579); in assay [1]; in [2]; in assay [3]; in assay [4]). The call (in assay [5]; in assay [6]; in the assay with CYP3A5 (gene 1577)) was inactive.

For orientation: AC50 means the midpoint of the concentration-response curve, whichever way the signal moves.
